# Experimental data from PubChem BioAssay (Tox21).
# Values joined by “and” are separate entries in the source; they are usually repeats but may differ in a detail not shown here. Equal values may be shown once. Results filed as inconclusive are left out. Where a call stands in place of a potency, no number is given. Where a structure was tested more than once in an assay, its records may differ in their call. Active and inactive are the calls of the source. Unless noted, the call rests on the fitted dose curve; in most records, active means well fitted curve in the direction sought with a large enough effect in the repeat runs; inconclusive means weak or mixed curves; inactive means no such curve, though single readings can be large; an effect the other way counts as inactive or inconclusive.
# What was measured:
# [1] = qHTS assay to identify small molecule agonists of the estrogen receptor alpha (ER-alpha) signaling pathway in the presence of an antagonist - cell viability counter screen (AID 1259386);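 further: cells exposed to compounds for 22 h at 37 °C before the viability read; nearly all actives have a fitted effect of over 30% in size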; further: potency means the concentration at half of the fitted maximal effect; on activity change, negative = cytotoxicity: series mostly up to about 92 µM
# Method in brief: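 The test measures whether compounds kill ER-alpha reporter cells (VM7Luc4E2) under antagonist co-treatment (ICI-182,780, 10.0nM). Fluorescence from CellTiter-Fluor is read after a 22hr exposure.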
# [2] = target: Progesterone receptor (Homo sapiens) (UniProt P06401); experiment: qHTS assay to identify small molecule agonists of the progesterone receptor (PR) signaling pathway (AID 1346784; calls by dose curve; further: nearly all actives have a fitted effect of over 30% in size; further: potency means the concentration at half of the fitted maximal effect)
# Progesterone receptor (Homo sapiens), sequence (P06401 whole entry, looked up): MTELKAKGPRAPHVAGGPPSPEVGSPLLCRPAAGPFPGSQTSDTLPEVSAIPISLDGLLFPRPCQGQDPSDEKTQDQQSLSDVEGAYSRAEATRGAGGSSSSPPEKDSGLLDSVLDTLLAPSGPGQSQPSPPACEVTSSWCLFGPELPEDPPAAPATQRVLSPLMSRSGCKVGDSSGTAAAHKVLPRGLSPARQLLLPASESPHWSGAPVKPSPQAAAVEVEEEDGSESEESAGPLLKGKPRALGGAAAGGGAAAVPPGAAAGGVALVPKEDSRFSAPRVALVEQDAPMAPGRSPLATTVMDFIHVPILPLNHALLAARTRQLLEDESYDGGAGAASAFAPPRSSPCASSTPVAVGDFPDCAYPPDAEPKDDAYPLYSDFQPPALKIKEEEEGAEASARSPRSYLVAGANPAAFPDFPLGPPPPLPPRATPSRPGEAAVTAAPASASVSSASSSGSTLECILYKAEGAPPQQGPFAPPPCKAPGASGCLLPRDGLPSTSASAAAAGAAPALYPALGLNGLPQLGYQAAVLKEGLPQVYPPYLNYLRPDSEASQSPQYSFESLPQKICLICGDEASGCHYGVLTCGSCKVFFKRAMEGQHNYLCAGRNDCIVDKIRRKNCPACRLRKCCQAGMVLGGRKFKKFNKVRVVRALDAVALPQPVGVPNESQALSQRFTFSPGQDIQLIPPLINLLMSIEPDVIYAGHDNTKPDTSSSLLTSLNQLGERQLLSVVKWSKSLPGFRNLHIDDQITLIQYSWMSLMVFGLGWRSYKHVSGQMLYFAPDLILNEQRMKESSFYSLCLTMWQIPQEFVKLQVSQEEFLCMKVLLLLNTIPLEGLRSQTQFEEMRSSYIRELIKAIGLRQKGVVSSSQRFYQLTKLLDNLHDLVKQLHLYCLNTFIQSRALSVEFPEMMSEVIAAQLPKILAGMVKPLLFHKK
# Method in brief: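 PR-UAS-bla HEK 293T cells carrying a UAS-driven beta-lactamase reporter were seeded in medium with 2% charcoal-stripped FBS, preincubated 6 hr at 37C, then exposed to compounds in DMSO for 16 hr; agonism was read by LiveBLAzer B/G FRET fluorescence.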
# [3] = target: Progesterone receptor (Homo sapiens) (UniProt P06401); experiment: qHTS assay to identify small molecule antagonists of the progesterone receptor (PR) signaling pathway (AID 1346795; active means well fitted inhibition curve with a large enough effect in the signal ratio in the repeat runs, not every such curve was filed as active; the % refers to the signal ratio; further: potency means the concentration at half of the fitted maximal effect)
# Method in brief: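 PR-UAS-bla HEK293T cells carrying a UAS-driven beta-lactamase reporter were plated in medium with 2% charcoal-stripped FBS and rested 6 hr at 37C. Compounds were added with 1 nM R5020 (final) for 16 hr, then FRET substrate loaded 2 hr at room temperature.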
# [4] = qHTS assay to identify small molecule antagonists of the TGF-beta/Smad signaling pathway - cell viability counter screen (AID 1346824); further: nearly all actives have a fitted effect of over 50% in size; further: potency means the concentration at half of the fitted maximal effect
# Method in brief: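 SBE-bla HEK 293T cells were plated overnight at 37 C, then given compounds in DMSO plus TGF-beta1 (added as 0.25 ng/mL solution) for 5 hr. After the bla read, CellTiter-Glo was added to the same wells and luminescence read after 30 min at room temperature.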
# [5] = qHTS assay to identify small molecule agonists of the TGF-beta/Smad signaling pathway - cell viability counter screen (AID 1346829); further: nearly all actives have a fitted effect of over 45% in size; further: potency means the concentration at half of the fitted maximal effect; on activity change, negative = cytotoxicity: top concentration of the series differs between compounds
# Method in brief: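 CellTiter-Glo luminescence readout; SBE-bla HEK 293T cells, overnight plating, compound 5 hr at 37 C/5% CO2, then bla substrate 2 hr RT, then CellTiter-Glo 30 min RT.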
# [6] = target: Thyrotropin-releasing hormone receptor (Homo sapiens) (UniProt P34981); experiment: qHTS assay to identify small molecule antagonists of the thyrotropin-releasing hormone receptor (TRHR) signaling pathway (AID 1346877; active means well fitted inhibition curve with a large enough effect in the repeat runs, not every such curve was filed as active; further: series mostly up to about 51 µM)
# Thyrotropin-releasing hormone receptor (Homo sapiens), sequence (P34981 whole entry, looked up): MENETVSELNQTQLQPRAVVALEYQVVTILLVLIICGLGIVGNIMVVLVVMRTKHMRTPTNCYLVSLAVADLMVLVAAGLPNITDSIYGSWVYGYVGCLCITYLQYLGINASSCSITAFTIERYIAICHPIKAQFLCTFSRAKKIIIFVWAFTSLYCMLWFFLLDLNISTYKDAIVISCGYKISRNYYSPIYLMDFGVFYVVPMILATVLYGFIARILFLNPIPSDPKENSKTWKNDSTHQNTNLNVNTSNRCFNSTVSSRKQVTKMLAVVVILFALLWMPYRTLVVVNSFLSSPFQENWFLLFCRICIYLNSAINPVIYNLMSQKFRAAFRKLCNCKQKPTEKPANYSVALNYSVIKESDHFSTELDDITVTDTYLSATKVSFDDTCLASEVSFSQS
# Method in brief: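 Overnight-plated (18 h, 37 °C) HEK293 cells expressing TRHR were dye-loaded 2 h, treated with compound, then stimulated with TRH at 1 nM final. Fluorescence intensity was captured every second for 3 min.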
# [7] = target: Thyrotropin-releasing hormone receptor (Homo sapiens) (UniProt P34981); experiment: qHTS assay to identify small molecule agonists of the thyrotropin-releasing hormone receptor (TRHR) signaling pathway (AID 1346891; calls by dose curve; further: potency means the concentration at half of the fitted maximal effect; on activation: series mostly up to about 58 µM)
# Method in brief: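 TRHR-expressing HEK293 cells were plated 18 h at 37 °C/5% CO2, loaded with calcium dye 2 h at 37 °C, then given compound in DMSO; fluorescence was read kinetically for 3 min at 1 s intervals.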
# [8] = qHTS assay to identify small molecule antagonists of the progesterone receptor (PR) signaling pathway - cell viability counter screen (AID 1346798); further: nearly all actives have a fitted effect of over 50% in size; further: potency means the concentration at half of the fitted maximal effect; on activity change, negative = cytotoxicity: series mostly up to about 92 µM
# Method in brief: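 PR-UAS-bla HEK293T cells in medium with 2% charcoal-stripped FBS were treated with compounds plus R5020 for 16 hr at 37C. Cell viability was then read by CellTiter-Glo luminescence after 30 min at room temperature in the same wells.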
# [9] = qHTS assay to identify small molecule agonists of the progesterone receptor (PR) signaling pathway - cell viability counter screen (AID 1346799; calls by dose curve; further: nearly all actives have a fitted effect of over 45% in size; further: potency means the concentration at half of the fitted maximal effect)
# Method in brief: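 PR-UAS-bla HEK293T cells, 3,000 per well in medium with 2% charcoal-stripped FBS, were preincubated 6 hr at 37C, then exposed to compounds for 16 hr; viability was read as CellTiter-Glo luminescence after 30 min at room temperature.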
# [10] = qHTS assay to identify small molecule agonists of the TGF-beta/Smad signaling pathway (AID 1346859; active means well fitted activation curve with a large enough effect in the signal ratio in the repeat runs, not every such curve was filed as active; the % refers to the signal ratio; further: series mostly up to about 77 µM)
# Method in brief: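 HEK 293T cells stably carrying a beta-lactamase reporter driven by the Smad binding element were seeded overnight, exposed to DMSO-dissolved compounds for 5 hr at 37 C, 5% CO2, then loaded with FRET substrate for 2 hr at room temperature.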
smiles,measurement,setting,value
CCCCCCc1ccc(O)cc1O,Potency,[1],inactive
same,Potency,[2],inactive
same,Potency,[3],27.4 µM (active) and 27.3 µM (active) and 23.7 µM (active)
same,Potency,[4],inactive
same,Potency,[5],inactive
same,Potency,[6],inactive
same,Potency,[7],inactive
COc1ccc(OC(F)(F)F)cc1CN[C@H]1CCCN[C@H]1c1ccccc1,Potency,[1],inactive
same,Potency,[2],inactive
same,Potency,[8],30.6 µM (active)
same,Potency,[9],24.3 µM (active)
same,Potency,[4],inactive
same,Potency,[5],inactive
CC(O)(P(=O)(O)O)P(=O)(O)O,Potency,[1],inactive
same,Potency,[8],inactive
same,Potency,[9],inactive
same,Potency,[4],inactive
same,Potency,[5],inactive
same,outcome,[10],inactive
same,Potency,[6],inactive
same,Potency,[7],inactive
Nc1ccc(O)c([N+](=O)[O-])c1,Potency,[1],43.3 µM (active)
same,Potency,[4],inactive
same,Potency,[5],inactive
same,outcome,[10],inactive
same,Potency,[6],inactive
same,Potency,[7],inactive
CN1CCc2cccc3c2[C@H]1Cc1ccc(O)c(O)c1-3,Potency,[1],49.1 µM (active) and 22.8 µM (active) and 26.6 µM (active)
same,Potency,[2],inactive
same,Potency,[8],inactive
same,Potency,[4],inactive
same,Potency,[5],inactive
same,Potency,[6],inactive
same,Potency,[7],inactive
Nc1ccc2c(c1)CN1C(=O)c3ccccc3C1=N2,activation,[2],-0.634% [at 19 µM] (inactive)
same,"activity change, negative = inhibition",[3],-14.5% [at 18.9 µM] (inactive)
same,"activity change, negative = cytotoxicity",[8],-15.2% [at 18.9 µM] (inactive)
same,"activity change, negative = cytotoxicity",[9],-25.1% [at 19 µM] (inactive)
same,"activity, negative = inhibition",[6],-0.792% [at 10.5 µM] (inactive)
same,Potency,[7],8.27 µM (active)
COc1ccc2cc(S(=O)(=O)N[C@H](CC(=O)N[C@H](Cc3ccc(CN4[C@H](C)CCC[C@@H]4C)cc3)C(=O)N(C)C(C)C)c3ccc4c(c3)OCO4)ccc2c1,Potency,[1],36.5 µM (active)
same,Potency,[2],inactive
same,Potency,[3],57.9 µM (active)
same,Potency,[9],29 µM (active)
CC(C)C(=O)Nc1ccc([N+](=O)[O-])c(C(F)(F)F)c1,Potency,[2],inactive
same,Potency,[3],25 µM (active)
same,Potency,[8],inactive
same,Potency,[9],inactive
same,Potency,[4],inactive
same,Potency,[5],inactive
same,Potency,[6],inactive
same,Potency,[7],inactive
CC1(C)O[C@@H]2C[C@H]3[C@@H]4CCC5=CC(=O)C=C[C@]5(C)[C@@]4(F)[C@@H](O)C[C@]3(C)[C@]2(C(=O)CO)O1,Potency,[1],inactive
same,Potency,[2],3.5 nM (active) and 3.9 nM (active) and 3.8 nM (active)
same,Potency,[8],inactive
same,Potency,[9],inactive
same,Potency,[4],inactive
same,Potency,[5],inactive
COc1cccc(O)c1O,Potency,[2],inactive
same,Potency,[3],inactive
same,Potency,[8],inactive
same,Potency,[9],inactive
same,Potency,[4],inactive
same,Potency,[5],inactive
same,outcome,[10],inactive
same,Potency,[6],inactive
same,Potency,[7],inactive
C1=CC2C3C=CC(C3)C2C1 (centres undefined),Potency,[1],inactive
same,Potency,[2],inactive
same,Potency,[8],inactive
same,Potency,[4],inactive
same,Potency,[5],inactive
same,Potency,[7],34.1 µM (active)
CCc1nc(N)nc(N)c1-c1ccc(Cl)cc1,Potency,[1],inactive
same,Potency,[2],inactive
same,Potency,[8],inactive
same,Potency,[9],inactive
same,Potency,[4],inactive
same,Potency,[5],inactive and 16.9 µM (active)
same,outcome,[10],inactive
Oc1ccccc1,Potency,[1],inactive
same,Potency,[8],inactive
same,Potency,[9],inactive
same,Potency,[4],inactive
same,Potency,[5],inactive
CN(C)C(=S)SC(=S)N(C)C,Potency,[1],35.3 µM (active) and 3.06 µM (active) and inactive
same,Potency,[2],inactive
same,Potency,[8],994 nM (active) and 969 nM (active) and 750 nM (active)
same,Potency,[9],2.22 µM (active) and 1.22 µM (active) and 266 nM (active)
same,Potency,[4],inactive
same,Potency,[5],inactive
same,outcome,[10],inactive
same,Potency,[6],inactive
same,Potency,[7],inactive
CCN(Cc1c(F)cccc1Cl)c1c([N+](=O)[O-])cc(C(F)(F)F)cc1[N+](=O)[O-],Potency,[1],inactive
same,Potency,[2],inactive
same,Potency,[8],21.7 µM (active)
same,Potency,[9],8.63 µM (active)
same,Potency,[4],inactive
same,Potency,[5],inactive
same,Potency,[6],inactive
same,Potency,[7],inactive
C=C1CC[C@H](O)C/C1=C\C=C1/CCC[C@]2(C)[C@@H]([C@H](C)CCCC(C)C)CC[C@@H]12,Potency,[4],inactive
same,Potency,[5],inactive
same,outcome,[10],inactive
same,Potency,[6],inactive
same,Potency,[7],inactive
CC(C)c1c(C(=O)Nc2ccccc2)c(-c2ccccc2)c(-c2ccc(F)cc2)n1CC[C@@H](O)C[C@@H](O)CC(=O)O,Potency,[1],inactive
same,Potency,[8],6.41 µM (active)
same,Potency,[9],1.48 µM (active) and 227 nM (active) and 2.11 µM (active)
same,Potency,[4],inactive
same,Potency,[5],inactive
same,outcome,[10],inactive
same,Potency,[6],inactive
same,Potency,[7],inactive
O=C(O)CC(O)C(=O)O (centres undefined),Potency,[1],inactive
same,Potency,[8],inactive
same,Potency,[9],inactive
same,Potency,[4],inactive
same,Potency,[5],inactive
same,outcome,[10],inactive
same,Potency,[6],inactive
same,Potency,[7],inactive
O=c1[nH]cc(F)c(=O)[nH]1,Potency,[1],inactive
same,Potency,[2],inactive
same,Potency,[3],inactive
same,Potency,[9],28.3 µM (active) and inactive
same,Potency,[4],inactive
same,Potency,[5],inactive
same,outcome,[10],inactive
same,Potency,[6],inactive
same,Potency,[7],inactive
O=C1OC2(c3ccccc31)c1cc(Br)c(O)c(Br)c1Oc1c2cc(Br)c(O)c1Br,Potency,[1],11 µM (active) and 19.9 µM (active) and 10.6 µM (active)
same,Potency,[2],inactive
same,Potency,[8],inactive
same,Potency,[9],inactive
same,Potency,[4],inactive
same,Potency,[5],inactive
NC(=O)n1c(O)c(C(=O)c2cccs2)c2cc(Cl)ccc21,Potency,[1],29.8 µM (active)
same,Potency,[2],inactive
same,Potency,[4],inactive
same,Potency,[5],inactive
same,outcome,[10],inactive
same,Potency,[6],inactive
same,Potency,[7],inactive
O=C(Nc1ncc([N+](=O)[O-])s1)c1cccs1,Potency,[1],26.6 µM (active)
same,Potency,[2],inactive
same,Potency,[8],inactive
same,Potency,[9],inactive
same,Potency,[4],10.7 µM (active)
same,Potency,[5],15.1 µM (active)
same,outcome,[10],inactive
same,Potency,[6],inactive
same,Potency,[7],inactive
